Most compounds without a hit are left out; they make up all but 19% or so of the library.
HT1080 IDH1KD tx – toxicity to HT-1080 IDH1 knockdown cells (counter line); Potency, µM (doses to about 46.1 µM), inactives show top-dose activity, negative = toxicity, usual class: cytotoxic; AID 686971; 360,000 tested, 2% active; HT-1080 IDH1 knockdown viability, ATP luminescence, 48 h;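 note: potency is the fitted concentration of half-maximal effect; 0% = DMSO wells and -100% = cell-free medium wells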
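Using the IDH1-knockdown HT-1080 line run in the same batch and compound series as the NT line, viability after 48 h at 37 °C was determined by CellTiter-Glo luminescence and expressed as % activity.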
IL1B secr inh – blocks inflammasome-driven IL-1 beta release. THP-1 LPS/ATP IL-1B secretion, AlphaLISA, 16 h; hits give low values. activity change, % at 57.5 µM. 360,000 tested, 4.7% active. AID 743279; in the data active = activity change below about -50%; inconclusive = mostly about -30% to -49%
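Secreted IL-1B measured by AlphaLISA bead assay after 16 h compound exposure of THP-1 cells; compounds (final up to 57.5 uM) added 1 h before LPS (250 ng/mL) and ATP (1.25 mM) stimulation; lower signal means less secretion.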
DT40 TDP1 CPT – DT40-hTDP1 cell growth loss with CPT; Potency, µM (titrated, usually from 46.2 µM), inactives show at the top dose activity change, negative = growth inhibition, most hits filed as inhibitors; chicken DT40 Tdp1-/-;hTDP1 cells + 20 nM CPT, ATP luminescence, 48 h; 420,000 tested, 12% active; note: potency is the fitted concentration of half-maximal effect; nearly all actives have a fitted effect of over 55% in size
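Cell growth measured by CellTiter-Glo luminescence after a minimum 48 h, 37 C compound exposure with 20 nM CPT in Tdp1-knockout DT40 cells stably expressing hTDP1, seeded 400/well; qHTS titration format.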
TDP1 cell noCPT – qHTS for Inhibitors of human tyrosyl-DNA phosphodiesterase 1 (TDP1): qHTS in cells in absence of CPT. Potency, µM (series often up to 46.2 µM), without a hit: at the highest dose activity change, negative = growth inhibition, hits mostly inhibitors. 420,000 tested, 15% active. DT40 Tdp1-/- hTDP1 cells, no CPT, ATP luminescence, 48 h. AID 686978, 2013; note: potency is the fitted concentration of half-maximal effect; nearly all actives have a fitted effect of over 55% in size
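Chicken DT40 Tdp1-/- cells complemented with human TDP1, screened without camptothecin (DMSO vehicle only), 400 cells/well. Compounds pin-transferred, cells incubated at 37 °C for at least 48 hr. Growth read as ATP-dependent luminescence (CellTiter-Glo, 30 min at RT).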
HT1080-NT tox – kills 2HG-producing HT-1080-NT fibrosarcoma cells; Potency, µM (series often up to 46.1 µM), for the others: at the top dose activity, negative = less viability, hits mostly cytotoxic; HT-1080-NT fibrosarcoma viability, CellTiter-Glo ATP luminescence, 48 h; AID 686970; 360,000 tested, 1.6% active;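 note: NT is the 2HG producing partner of a matched IDH1 knockdown line; potency is the fitted concentration of half-maximal effect; 0% = DMSO-treated cells and -100% = media-only wells without cells; nearly all actives have a fitted effect of over 55% in size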
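750 cells/well, RPMI + 5% FBS; 2 h settle, compound pin-transfer, 48 h at 37 degrees C. CellTiter-Glo 10 min RT, luminescence. Normalized to DMSO and media-only wells.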
* marks the source's active call; other numbers are inactive results; i = inactive; ? = inconclusive; . = no result shown; ! = not active in a repeat; [ ] = remark or other dose. Unless noted, calls come from the whole dose curve; as a rule, active = well fitted curve in the direction sought with a large enough effect; inconclusive = small, poorly fitted or top-dose-only effect, or another doubt; inactive = no such curve, though single readings can be large; an effect the other way counts as inactive or inconclusive. Unless noted, % is set by controls: 0 for no effect and ±100 for the full control effect.

SMILES	HT1080 IDH1KD tx	IL1B secr inh	DT40 TDP1 CPT	TDP1 cell noCPT	HT1080-NT tox
CC1=Nc2ccccc2/C1=C/c1ccc(N(C)C)cc1	.	.	-96%	18µM*	.
CCOC(=O)c1c(NC(=O)CSc2nnc(-c3ccccc3)o2)sc(C(C)=O)c1C	6%	12	16µM*	23µM*	10%
Cc1ccc(S(=O)(=O)c2nnn(-c3cccc(F)c3)c2N)cc1	-16%	8	-22%	?	-18%
COc1ccc(S(=O)(=O)Nc2ccccc2C(=O)N2CCOCC2)cc1Cl	-2%	26	1%	16%	5%
CC(C)n1c(/N=C/c2ccccc2O)nc2ccccc21	-1%	-2	10%	-8%	0%
CCCNC(=O)c1ccc2c(c1)nc(C)n2-c1cccc(Cl)c1	25%	-22	-37%	-9%	3%
O=[N+]([O-])/C=C\c1ccc(N2CCOCC2)cc1	15µM*	-80*	15µM*	16µM*	21µM*
CN(c1ccccc1)S(=O)(=O)c1cccc(NC(=O)CN2C(=O)NC3(CCCC3)C2=O)c1	-7%	-1	?	?	4%
CCOC(=O)c1c(C)oc2nc(C)nc(NCCCN3CCN(c4cc(Cl)ccc4C)CC3)c12	.	.	?	-14%	.
O=C(Nc1ccc(Br)cc1)C1CCCN1S(=O)(=O)c1ccc(F)cc1 (stereo unspecified)	.	.	?	15µM*	.
CCN1C(=O)C(C(=O)Nc2ccc(OC)cc2)C2CC1(C)Oc1ccccc12 (stereo unspecified)	0%	-9	-14%	-21%	8%
Cc1ccc2cc(CN(C(=O)c3ccco3)c3ccccc3C)c(=O)[nH]c2c1	-7%	-11	?	21µM*	-8%
O=C(Nc1ccccc1-c1nc2ccccc2s1)c1ccc(Br)o1	-1%	25	-22%	-17%	16%
O=C(O)/C=C\c1cn(-c2ccccc2)nc1-c1cc2ccccc2o1	-13%	-5	0%	-6%	-3%
OCCN1CCN(Cc2cc(Cl)c3cccnc3c2O)CC1	3.2µM*	72	?	?	5µM*
O=[N+]([O-])c1cc2ccccc2c(O)c1O	-1%	11	23µM*	?	-4%
Cc1cc2n(n1)SC(Nc1cc(Cl)ccc1Cl)N2 (stereo unspecified)	-19%	?	-15%	-14%	-15%
COc1ccc(CN2CCc3c([nH]c4ccccc34)C2)cc1Br	-18%	-19	-21%	?	-15%
CC[C@@H]1[C@H]2CCCC(=O)N3CC[C@@H](C[C@@H]1Nc1ccccc1)[C@@H]23	15%	37	?	18µM*	?
CC(C)(C)c1ccc(-c2cc(C(=O)NNC(=O)Nc3ccccc3)c3ccccc3n2)cc1	?	-50*	?	21µM*	?
O=C(Nc1cccc(Cl)c1)Nc1cc(S(=O)(=O)N2CCCCC2)ccc1Cl	26µM*	-88*	?	?	?
Cc1nc2c(F)c(F)c(C(F)(F)F)c(F)c2[nH]1	?	99	?	21µM*	-26%
Cc1ccc(CN2CCN(CC(=O)N/N=C/c3ccc(C)o3)CC2)cc1	1%	-12	-15%	?	1%
CCN(C(=O)Cc1c(C(=O)O)n(CC)c2ccccc12)c1cccc(C(F)(F)F)c1	10%	30	-1%	-7%	-8%
CCn1cc(C(=O)NCCc2ccc(OC)c(OC)c2)c(=O)c2cc(S(=O)(=O)N3CCc4ccccc4C3)ccc21	.	.	?	26µM*	.
SMILES	HT1080 IDH1KD tx	IL1B secr inh	DT40 TDP1 CPT	TDP1 cell noCPT	HT1080-NT tox
Cc1ccc(-c2sc(C(=O)NN)c(C)c2C#N)cc1	?	57	?	?	?
C[C@]12C(=O)N(c3ccccc3)C(=O)N1[C@H]1c3ccccc3OC[C@@H]1[C@H]2c1ccccc1	0%	-3	?	?	0%
CCCCNC(=O)Cn1c(=O)oc2cc(S(=O)(=O)N3CC(C)CC(C)C3)ccc21 (stereo unspecified)	-3%	-10	12µM*	?	0%
CCC(=O)Nc1ccc(C(=O)N/N=C/c2ccccc2[N+](=O)[O-])cc1	-25%	-3	-29%	?	-1%
CC(CCCC(C)(C)O)CC1C2=C(CCCC2=O)OC2=C1C(=O)CCC2 (stereo unspecified)	6%	14	-6%	-10%	?
CCOC(=O)c1c(NC(=O)CSc2nnc(Cc3ccccc3)o2)sc(C(C)=O)c1C	-13%	-22	21µM*	21µM*	-8%
CCc1cc(SC#N)cc(C)c1NC(=O)CCl	?	-101*	1.5µM*	1.6µM*	?
COc1ccc(-n2cc(C(=O)OCc3ccc(Cl)cc3)c3ccccc3c2=O)cc1	.	.	-7%	-1%	.
Cn1cnnc1SCc1ccc(C(=O)N=Nc2c(O)n(Cc3ccc(Cl)cc3)c3ccccc23)cc1	-30%	?	21µM*	10µM*	-18%
Clc1nssc1=Nc1ccccc1	0%	-29	16µM*	15µM*	-3%
c1ccc(Cn2nnc(CNc3ccccc3)c2-c2c(CNc3ccccc3)nnn2Cc2ccccc2)cc1	-15%	-15	?	?	-4%
Cn1cc(/C=C2\SC(=O)N(c3ccc(O)cc3)C2=O)c2ccccc21	?	?	?	16µM*	?
COc1ccc(NC(=O)c2cnn(-c3ccccc3)c2C)cc1OC	-4%	-11	-19%	?	-5%
Cc1cc(C(=O)C(=O)N(C)C)c(C)n1-c1ccc(Cl)cc1	-2%	9	?	18µM*	0%
CC1(C(=O)NCc2ccc(Cl)cc2)CCN1C(=O)Cc1ccc(Cl)cc1Cl (stereo unspecified)	-17%	-21	18µM*	?	-15%
CCOc1ccc(CC(=O)Nc2c3c(nn2C(C)(C)C)CS(=O)(=O)C3)cc1	29%	i	3%	1%	17%
CC(C)c1ccc(S(=O)(=O)NCc2ccc3c(c2)CCN3C(=O)c2ccccc2)cc1	.	.	23µM*	15µM*	.
COc1ccc(-n2c(-c3ccc(Br)cc3)c[n+]3c2SC(C)C3)cc1 (stereo unspecified)	?	-97*	1.6µM*	1.2µM*	?
CCOC(=O)c1nc(NCc2cccc(OC)c2)c2ccccc2n1	6%	20	?	16µM*	0%

Bioassay records as filed in PubChem.
